The campaign covered roughly 200,000 compounds. About 18,000 (9%) were called active. The sample as a whole holds a higher share of actives than the screen did. Values without a mark were called inactive. Rule as the data show it: active = inhibition above about 50%; inactive = the rest.

The assay in a line: antileishmanial activity against promastigotes – primary screen (AID 1063).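 Also: promastigotes grown with compound for 44 hours at 28 °C.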 Conditions: Leishmania major promastigotes, resazurin fluorescence viability; at 10 µM; active compounds read high.
In general, inhibition refers to the relative decrease from the control value, in per cent. As for `S=C(NCc1ccc(Cl)cc1)NC12CC3CC(CC(C3)C1)C2`, the inhibition was 36.3%.
Take `COc1ccccc1N1CCN(c2ccc([N+](=O)[O-])nc2)CC1`: the inhibition was -10.8%.
The same measure for `Cn1cnc([N+](=O)[O-])c1Nc1ccccc1O`: -4.52%; for `Cc1ccc(N(C(=O)c2sc(C)nc2C)C(C(=O)NC(C)(C)C)c2ccncc2)cc1` (centres undefined): -0.8%.
The same measure for `CC(=O)Nc1ccc(OCCC[n+]2cccc(C(=O)[O-])c2)cc1`: 0.17%; for `Nc1nc(NCCCN2CCOCC2)nc(Nc2ccccc2)c1[N+](=O)[O-]`: 47.8%; for `CCCOC(=O)c1c(NC(=O)c2cnn3c2NC(c2ccccc2)CC3C(F)(F)F)sc2c1CCCC2` (centres undefined): 4.09%.
The same measure for `COc1ccc(Cn2c(-c3ccc(Cl)cc3)c[n+]3ccccc23)cc1`: 99.2% (active); for `CC(C)NC(=O)/C(C#N)=C\c1ccc(N(C)C)c(Br)c1`: 64.6% (active).
As for `Cc1nc2cc(NC(=O)NC3CC3)ccc2n1C`, the inhibition is -6.22%.
For the compound `COC(=O)c1c(NC(=O)CN2CCN(S(=O)(=O)c3ccccc3[N+](=O)[O-])CC2)sc2c1CCC(C)C2` (centres undefined), the inhibition was 76.2% (active).
The same measure for `Cc1ccc(NC(=O)Nc2ccc3oc(C)nc3c2)cc1`: 2.15%; for `Cc1cc(Cl)ccc1OCCCC(=O)NCc1ccccn1`: 5.49%; for `COc1ccc(C(c2nnnn2C2CCCCC2)N2CCN(c3ccccc3F)CC2)cc1` (centres undefined): 96.8% (active).
Regarding `Cc1ccc2oc(=O)c3cnn(CC(=O)N(Cc4ccco4)C4CCCCC4)c3c2c1`, the inhibition was 22.1%.
The same measure for `Cc1ccc(Oc2cnn(-c3ccccc3)c(=O)c2Br)cc1`: 46.6%.
In the case of `CCCN(CC(=O)Nc1ccc(C(N)=O)cc1)CC(=O)Nc1ccccc1C`, the inhibition is 7.98%.
As for `Cc1ccccc1NC(=S)NNC(=O)c1cccc(Br)c1`, the inhibition is -0.99%.
Take `CCOC(=O)CNc1nc(Cl)nc(Nc2ccccc2)n1`: the inhibition was 6.65%.
For the compound `CCC(=O)/C=C1\Sc2ccccc2N1CC`, the inhibition is 3.43%.
The same measure for `COc1cc(C(=O)OCc2ccc([N+](=O)[O-])cc2)cc(OC)c1OC`: -8.98%.
The same measure for `CC(OC(=O)c1ccccc1N1C(=O)C2C3CCC(C3)C2C1=O)C(=O)c1ccccc1` (centres undefined): 32%; for `COc1ccc(CNC(=O)CN(Cc2ccc(Cl)cc2)S(C)(=O)=O)cc1`: 57.5% (active).
The same measure for `COc1cccc(-n2c(=S)sc3c(=O)n(-c4ccccc4OC)c(SCC4OCCO4)nc32)c1`: 19.1%; for `CC(C)(C)CC(C)(C)NCC(O)COCCOc1ccc(Br)cc1` (centres undefined): 96.6% (active).
For `CCOC(=O)Cc1csc(NC(=O)CSc2ccc(Br)cc2)n1`, the inhibition was 77.7% (active).
As to `CN1C(=O)/C(=C\c2ccc(-c3ccccc3)o2)SC1=S`, the inhibition was -6.51%.
On to `CC(=O)Nc1ccc(S(=O)(=O)N2CCN(CCCOc3cc(C)ccc3C)CC2)cc1`, for which the inhibition is 72.8% (active).
The same measure for `COc1ccc2c(c1)C(SCC(=O)NCc1ccccc1)CC(C)(C)O2` (centres undefined): -6.83%; for `Cc1cccc2c(=O)n3c(nc12)CCCCC3`: -1.77%.
`COC(=O)c1ccccc1NS(=O)(=O)c1ccc2[nH]c(=O)[nH]c2c1`: the inhibition was 86.2% (active).
The same measure for `O=Cc1ccc(Oc2cccc(C(F)(F)F)c2)nc1`: 6.6%; for `Cc1cccc(Cn2c(N3CCN(c4ccccc4)CC3)nc3c2c(=O)n(C)c(=O)n3C)c1`: -1.6%; for `O=C(CN1CCN(c2ccccc2F)CC1)c1ccc2c(c1)OCO2`: 8.93%.
The same measure for `CSc1ccc(/C=N\NC(=O)COc2ccc(Cl)cc2Br)cc1`: -9.17%; for `CS(=O)(=O)N(Cc1ccccc1Cl)c1ccc(C(=O)NCc2cccnc2)cc1`: 1.77%.
Turning to `COc1ccc(CN2CCN(Cc3cn(C)nc3-c3ccccc3)CC2CCO)c(C)c1C` (centres undefined), the inhibition is -0.96%.
In the case of `Fc1ccc(COc2cccc(-c3n[nH]c(=S)o3)c2)cc1`, the inhibition is -2.62%.
The same measure for `CC(C)Oc1ccccc1C(=O)NC(CO)C(=O)O` (centres undefined): -2.66%.
The same measure for `COc1ccc(Cc2nnc(N/N=C/c3ccccc3O)[nH]c2=O)cc1OC`: 97.4% (active).
The same measure for `COc1ccc(-n2cc(CNC3CCOCC3)c(-c3cccc(F)c3)n2)cc1`: 31.6%; for `CCCCn1c(N)c(N(CC)C(=O)/C=C/c2ccco2)c(=O)[nH]c1=O`: -4.32%; for `CN1CCN(S(=O)(=O)c2cccc(C(=O)O)c2)CC1`: -1.21%.
`O=C(/C=C/c1ccco1)Nc1cccc(-c2nc3ccccc3[nH]2)c1`: the inhibition is 28.8%.
The same measure for `O=C(c1ccc(C(F)(F)F)cc1)C1CCCN(C(=O)c2csnn2)C1` (centres undefined): -5.59%; for `Cc1ccc(-n2c(C)cc(C(=O)CN3C(=O)C(=O)N(C4CCCC4)C3=O)c2C)cc1`: -5.85%; for `CN(C)c1ccc(/C=N\S(=O)(=O)c2ccccc2)cc1`: 51.7% (active).
The same measure for `CN1CCN(CC(=O)Nc2cccc([N+](=O)[O-])c2)CC1`: -5.42%; for `Clc1ccc(CN2CCN(/N=C/c3cccnc3)CC2)cc1`: 8.51%; for `CCOC(=O)C1(Cc2cccc(OC)c2)CCN(Cc2csc(C(C)=O)c2)CC1`: 92.9% (active).
The same measure for `O=C(O)c1ccc(N/N=C/c2ccc3ncccc3c2)cc1`: -9.46%; for `COc1ccc(CCNC(=O)CN(c2ccccc2)S(C)(=O)=O)cc1`: -6.75%; for `CCOC(=O)C1CCN(C(c2cc3cc(C)cc(C)c3[nH]c2=O)c2nnnn2C2CCCCC2)CC1` (centres undefined): 88.6% (active).
`CNc1nc2c(C)cccn2c(=O)c1C=Nc1ccc(OC)cc1`: the inhibition was 1.72%.
Consider `CC(C)(C)N(CC#CCC(O)(c1ccccc1)C1CCCC1)CCO` (centres undefined), for which the inhibition was 3.46%.
For `CC1=CC(C)(C)Nc2ccc(OC(=O)CN3C(=O)C4CCCCC4C3=O)cc21` (centres undefined), the inhibition was 100% (active).
The same measure for `O=C(CN1CCCCC1)N1c2ccccc2Sc2ccc(C(F)(F)F)cc21`: 92% (active); for `O=C(NCc1ccc(Cl)c(Cl)c1)c1cccnc1`: -2.18%; for `C=CCNC(=S)N1CCN(CCN=Cc2c(C)[nH]n(-c3ccc([N+](=O)[O-])cc3)c2=O)CC1`: -7.1%.
Regarding `O=C(Nc1ccnc(-c2ccncc2)n1)c1cccs1`, the inhibition was 1.21%.
With `Cc1ccccc1NC(=O)CN1C(=O)N/C(=C\c2cccn2-c2cccc(C(=O)O)c2)C1=O`, the inhibition was -4.64%.
`O=C(Nc1cccc(C(F)(F)F)c1)c1cnccn1`: the inhibition was 7.19%.
In the case of `O=c1[nH]c(=S)[nH]c2[nH]c(=S)[nH]c12`, the inhibition is 7.12%.
The same measure for `S=c1[nH]nc(-c2cccs2)n1/N=C/c1cccs1`: -14.7%; for `NS(=O)(=O)c1ccc(NC(=O)COC(=O)CCc2c[nH]c3ccccc23)cc1`: -4.64%.
The same measure for `Cc1cccc(N(CC(=O)N=Nc2c(O)[nH]c3ccccc23)S(C)(=O)=O)c1C`: 95.3% (active); for `COc1ccccc1-c1nc(SC)n[nH]1`: -6.03%; for `COc1ccc(CC(=O)Nc2ccc(C(=O)NC(C)(C)C)cc2)cc1`: -5.15%.
The same measure for `COCCCNC(=O)Cn1c(=O)n(Cc2ccccc2Cl)c(=O)c2cc(OC)c(OC)cc21`: -3.45%.

The values above are taken from PubChem BioAssay AID1063 (University of Pittsburgh Molecular Library Screening Center, 2008).
